The record followed here is PubChem BioAssay (Tox21).

Several values for one entry are separate records, joined by “and”; a condition that tells them apart may be missing. Equal entries are not always repeated. Unmarked numbers belong to inactive results. Results filed as inconclusive are left out. Activity calls are given as the source filed them. Unless noted, calls come from the whole dose curve; as a rule, active = well fitted curve in the direction sought with a large enough effect in the repeat runs; inconclusive = weak or mixed curves; inactive = no such curve, though single readings can be large; an effect the other way counts as inactive or inconclusive.

Experiment [1] is described as follows: qHTS assay to identify small molecule agonists of the estrogen receptor alpha (ER-alpha) signaling pathway in the presence of an antagonist - cell viability counter screen (AID 1259386).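 Note: series mostly up to about 92 µM; cells exposed to compounds for 22 h at 37 °C before the viability read; nearly all actives have a fitted effect of over 30% in size.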 In outline:
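Viability counter screen using VM7Luc4E2 (full-length ER-alpha, four ERE-luciferase). The cells were treated with compounds alongside ICI-182,780 10.0nM for 22hr, and live-cell protease fluorescence was quantified with CellTiter-Fluor.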

The target of experiment [2] is Progesterone receptor (Homo sapiens) (UniProt P06401). Description: qHTS assay to identify small molecule agonists of the progesterone receptor (PR) signaling pathway (AID 1346784; calls by dose curve; note: nearly all actives have a fitted effect of over 30% in size; note: potency is the fitted concentration of half-maximal effect). In outline: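 Compounds were tested for PR agonism in HEK 293T cells bearing a beta-lactamase gene under UAS control. Treatment lasted 16 hr at 37C; signal came from fluorescence of a FRET substrate.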

Experiment [3] has the same target. Description: qHTS assay to identify small molecule antagonists of the progesterone receptor (PR) signaling pathway (AID 1346795; active = well fitted inhibition curve with a large enough effect in the signal ratio in the repeat runs, not every such curve was filed as active; the % refers to the signal ratio; note: potency is the fitted concentration of half-maximal effect). In a few lines:
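In HEK293T cells bearing the PR-UAS-bla reporter, compound effects on promegestone-driven (1 nM) beta-lactamase expression are assessed after 16 hr using a fluorescent FRET substrate incubated 2 hr at room temperature.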

The nature of experiment [4]: qHTS assay to identify small molecule agonists of the progesterone receptor (PR) signaling pathway - cell viability counter screen (AID 1346799; calls by dose curve; note: nearly all actives have a fitted effect of over 45% in size). In a few lines: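 Here, 3,000 PR-UAS-bla HEK293T cells per well were treated with compounds for 16 hr after a 6 hr preincubation at 37C and 5% CO2; cell viability is the CellTiter-Glo luminescence signal.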
(In general: Quantitative high-throughput screening tests each substance at several concentrations.)

Experiment [5] in a line: qHTS assay to identify small molecule antagonists of the TGF-beta/Smad signaling pathway - cell viability counter screen (AID 1346824). Note: nearly all actives have a fitted effect of over 50% in size. In a few lines:
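SBE-bla HEK 293T cells, incubated overnight, then compound plus 0.25 ng/mL TGF-beta1 (stock added) for 5 hr at 37 C. Viability was read in the same wells by CellTiter-Glo luminescence after 30 min at room temperature.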

Experiment [6] can be described thus: qHTS assay to identify small molecule agonists of the TGF-beta/Smad signaling pathway - cell viability counter screen (AID 1346829). Note: top concentration of the series differs between compounds; nearly all actives have a fitted effect of over 45% in size. In outline: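 SBE-bla HEK 293T cells plated overnight, compound exposure 5 hr at 37 C. Viability read in the same wells by CellTiter-Glo luminescence after 30 min at room temperature, following the beta-lactamase read.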
A short description of experiment [7]: qHTS assay to identify small molecule agonists of the TGF-beta/Smad signaling pathway (AID 1346859; active = well fitted activation curve with a large enough effect in the signal ratio in the repeat runs, not every such curve was filed as active; the % refers to the signal ratio; note: series mostly up to about 77 µM). In a few lines: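 Each well held 4,000 SBE-bla HEK 293T cells incubated overnight before compound addition; 5 hr later the cleavable FRET substrate went on for 2 hr at room temperature, and fluorescence was read at two emissions.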
The target in experiment [8] is Thyrotropin-releasing hormone receptor (Homo sapiens) (UniProt P34981). Description: qHTS assay to identify small molecule antagonists of the thyrotropin-releasing hormone receptor (TRHR) signaling pathway (AID 1346877; active = well fitted inhibition curve with a large enough effect in the repeat runs, not every such curve was filed as active; note: series mostly up to about 51 µM). In outline: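 Following an 18 h incubation at 37 °C and a 2 h calcium dye load, TRHR-HEK293 cells were exposed to compound (5 min, room temperature) and challenged with TRH, 1 nM final.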

For experiment [9] the target is unchanged. Nature of the experiment: qHTS assay to identify small molecule agonists of the thyrotropin-releasing hormone receptor (TRHR) signaling pathway (AID 1346891; calls by dose curve; note: series mostly up to about 58 µM). In outline: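 Screening of agonists relied on calcium signalling in HEK293 cells expressing human TRHR: dye loading 2 h at 37 °C preceded compound addition and a 3-min fluorescence time course.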

Experiment [10] can be described thus: Caspase-3/7 induction in HepG2 cells by small molecules, qHTS assay (AID 1346978). Note: nearly all actives have a fitted effect of over 15% in size. In a few lines: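 Wild-type HepG2 cells, 2,000/well, settled 5 hr at 37 C and 5% CO2, then compound-treated for 17 hr; caspase-3/7 activity read by luminescent Caspase-Glo 3/7 after 30 min at room temperature.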
The nature of experiment [11]: Caspase-3/7 induction in CHO-K1 cells by small molecules, qHTS cell viability counter screen (AID 1346979). Note: nearly all actives have a fitted effect of over 35% in size. Note: potency is the fitted concentration of half-maximal effect. In outline:
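CellTiter-Fluor viability check, qHTS format: wild-type CHO-K1, 16hr compound treatment, 1hr reagent incubation, fluorescence read.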

Experiment [12] can be described thus: Caspase-3/7 induction in CHO-K1 cells by small molecules, qHTS assay (AID 1346980). Note: nearly all actives have a fitted effect of over 15% in size. In outline:
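Wild-type CHO-K1 cells exposed to compounds for 17hr at 37 C, 5% CO2. Caspase-3/7 activity then measured by Caspase-Glo 3/7 luminescence after 30min at room temperature.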

The target of experiment [13] is Cytochrome P450 2D6 (Homo sapiens) (UniProt P10635). Description: Cytochrome P450 Family 2 Subfamily D Member 6 (CYP2D6) small molecule antagonists: luciferase reporter qHTS assay (AID 1671196). Note: nearly all actives have a fitted effect of over 50% in size. Note: potency is the fitted concentration of half-maximal effect. In a few lines:
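Each well received CYP2D6 with its proluciferin substrate and chemical, sat 10 min, then got NADPH regeneration solution for 1 h at room temperature. Luminescence in RLU served as the activity measure.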
(In general: Reporter assays use an easily measured gene product as a stand-in for the process of interest.)

A short description of experiment [14]: Human pregnane X receptor (PXR) small molecule agonists, qHTS cell viability counter screen (AID 1346977). Note: nearly all actives have a fitted effect of over 50% in size. Note: potency is the fitted concentration of half-maximal effect. In outline:
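Tox21 qHTS format; PXR-Luc HepG2, 2,000/well, charcoal-stripped FBS 5%. Cpd exposure 24hr. Read: CellTiter-Fluor fluorescence, multiplexed with luciferase.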

Experiment [15] has as its target Nuclear receptor subfamily 1 group I member 2 (Homo sapiens) (UniProt O75469). Nature of the experiment: Human pregnane X receptor (PXR) small molecule agonists, qHTS assay (AID 1346982). Note: nearly all actives have a fitted effect of over 35% in size. Note: potency is the fitted concentration of half-maximal effect. In a few lines:
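Compound-induced hPXR transactivation of a CYP3A4 luciferase reporter was scored in HepG2 PXR-Luc cells over 24 hr at 37 C, 5% CO2, by luminescence.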

Experiment [16] can be described thus: Caspase-3/7 induction in HepG2 cells by small molecules, qHTS cell viability counter screen (AID 1346981). Note: nearly all actives have a fitted effect of over 30% in size. Note: potency is the fitted concentration of half-maximal effect. In outline: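 Viability determined by CellTiter-Fluor fluorescence in HepG2 wells also used for the luminescent Caspase-Glo 3/7 read. Compounds were present for 16 hr at 37 C, 5% CO2 before reagent addition.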
A short description of experiment [17]: qHTS assay to identify small molecule antagonists of the progesterone receptor (PR) signaling pathway - cell viability counter screen (AID 1346798). Note: series mostly up to about 92 µM; nearly all actives have a fitted effect of over 50% in size. In outline: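 Following a 4 hr attachment, PR-UAS-bla HEK293T cells in charcoal-stripped FBS medium were exposed to compounds with R5020 for 16 hr; CellTiter-Glo was added and luminescence read after 30 min at room temperature.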

The target of experiment [18] is Nuclear receptor subfamily 1 group I member 2 (Rattus norvegicus) (UniProt Q9R1A7). Description: Rat pregnane X receptor (rPXR) activation by small molecules, qHTS assay (AID 1346983). Note: nearly all actives have a fitted effect of over 20% in size. As to conditions: rPXR luciferase reporter cells, One-Glo luminescence, 24 h; active compounds read high. In a few lines:
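Cell-based rPXR activation assay: rPXR cells, 2,000 per well, rested 5hr at 37 C, then exposed to compounds in DMSO for 24 hr at 37 C. Luciferase activity read by One-Glo luminescence after 30 min at room temperature.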
% is set by controls: 0 for no effect and ±100 for the full control effect.

Nuclear receptor subfamily 1 group I member 2 (Homo sapiens), sequence (O75469 whole entry, looked up): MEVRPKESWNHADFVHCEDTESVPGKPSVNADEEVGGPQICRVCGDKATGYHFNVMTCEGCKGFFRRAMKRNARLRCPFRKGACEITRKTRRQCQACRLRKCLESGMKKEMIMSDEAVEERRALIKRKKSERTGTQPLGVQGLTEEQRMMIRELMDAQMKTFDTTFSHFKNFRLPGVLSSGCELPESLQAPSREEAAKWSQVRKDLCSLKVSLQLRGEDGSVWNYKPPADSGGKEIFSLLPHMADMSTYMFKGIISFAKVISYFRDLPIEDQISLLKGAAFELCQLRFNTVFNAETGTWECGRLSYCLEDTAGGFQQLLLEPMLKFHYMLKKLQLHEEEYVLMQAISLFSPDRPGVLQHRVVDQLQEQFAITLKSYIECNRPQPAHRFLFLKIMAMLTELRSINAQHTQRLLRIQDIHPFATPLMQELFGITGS
Cytochrome P450 2D6 (Homo sapiens), sequence (P10635 whole entry, looked up): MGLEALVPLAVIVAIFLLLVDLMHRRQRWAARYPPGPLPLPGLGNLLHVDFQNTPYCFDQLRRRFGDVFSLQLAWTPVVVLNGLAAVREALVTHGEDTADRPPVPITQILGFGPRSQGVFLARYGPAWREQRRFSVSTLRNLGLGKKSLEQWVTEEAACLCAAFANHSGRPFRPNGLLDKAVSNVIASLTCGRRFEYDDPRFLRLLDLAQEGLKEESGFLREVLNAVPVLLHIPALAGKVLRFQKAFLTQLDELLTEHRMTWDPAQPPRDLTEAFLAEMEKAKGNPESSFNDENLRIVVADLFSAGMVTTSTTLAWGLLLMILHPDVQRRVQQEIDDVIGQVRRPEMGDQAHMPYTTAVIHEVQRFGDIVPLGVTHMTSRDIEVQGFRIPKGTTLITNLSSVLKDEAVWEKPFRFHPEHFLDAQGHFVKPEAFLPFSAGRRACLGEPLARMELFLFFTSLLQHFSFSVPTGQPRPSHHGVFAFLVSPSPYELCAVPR
Progesterone receptor (Homo sapiens), sequence (P06401 whole entry, looked up): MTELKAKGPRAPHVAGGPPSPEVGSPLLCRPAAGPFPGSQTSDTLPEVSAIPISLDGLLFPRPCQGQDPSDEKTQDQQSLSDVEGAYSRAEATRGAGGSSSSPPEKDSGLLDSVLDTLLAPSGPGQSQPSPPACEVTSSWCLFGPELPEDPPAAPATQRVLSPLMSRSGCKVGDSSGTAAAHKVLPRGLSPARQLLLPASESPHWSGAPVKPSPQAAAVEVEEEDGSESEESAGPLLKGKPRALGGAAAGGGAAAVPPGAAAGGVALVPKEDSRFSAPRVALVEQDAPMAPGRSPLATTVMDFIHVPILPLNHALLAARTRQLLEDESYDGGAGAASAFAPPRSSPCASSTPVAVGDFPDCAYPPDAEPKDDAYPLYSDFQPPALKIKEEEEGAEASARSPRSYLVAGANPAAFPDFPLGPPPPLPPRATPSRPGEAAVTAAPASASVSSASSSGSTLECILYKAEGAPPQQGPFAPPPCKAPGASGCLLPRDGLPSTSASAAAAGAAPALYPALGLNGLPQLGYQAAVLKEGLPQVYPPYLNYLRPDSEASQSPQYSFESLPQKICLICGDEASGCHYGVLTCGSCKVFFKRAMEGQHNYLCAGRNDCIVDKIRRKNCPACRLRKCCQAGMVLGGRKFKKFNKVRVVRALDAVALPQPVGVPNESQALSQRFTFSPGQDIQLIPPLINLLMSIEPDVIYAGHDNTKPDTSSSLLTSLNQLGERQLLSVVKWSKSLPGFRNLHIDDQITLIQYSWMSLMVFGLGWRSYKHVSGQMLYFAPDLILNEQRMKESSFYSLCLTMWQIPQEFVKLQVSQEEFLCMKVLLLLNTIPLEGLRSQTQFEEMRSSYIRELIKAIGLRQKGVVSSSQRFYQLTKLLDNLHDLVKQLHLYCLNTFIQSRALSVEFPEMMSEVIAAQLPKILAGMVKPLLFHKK
Thyrotropin-releasing hormone receptor (Homo sapiens), sequence (P34981 whole entry, looked up): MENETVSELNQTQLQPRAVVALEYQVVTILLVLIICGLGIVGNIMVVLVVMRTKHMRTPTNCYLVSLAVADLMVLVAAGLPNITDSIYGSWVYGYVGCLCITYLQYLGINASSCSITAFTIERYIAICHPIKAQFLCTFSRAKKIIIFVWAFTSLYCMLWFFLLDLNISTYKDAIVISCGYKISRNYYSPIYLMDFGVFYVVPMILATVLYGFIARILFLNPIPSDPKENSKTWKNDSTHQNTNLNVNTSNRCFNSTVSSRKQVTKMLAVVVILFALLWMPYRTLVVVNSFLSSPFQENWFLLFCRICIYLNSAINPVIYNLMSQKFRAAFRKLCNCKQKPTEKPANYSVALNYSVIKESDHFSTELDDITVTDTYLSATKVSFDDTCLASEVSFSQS
Nuclear receptor subfamily 1 group I member 2 (Rattus norvegicus), sequence (Q9R1A7 whole entry, looked up): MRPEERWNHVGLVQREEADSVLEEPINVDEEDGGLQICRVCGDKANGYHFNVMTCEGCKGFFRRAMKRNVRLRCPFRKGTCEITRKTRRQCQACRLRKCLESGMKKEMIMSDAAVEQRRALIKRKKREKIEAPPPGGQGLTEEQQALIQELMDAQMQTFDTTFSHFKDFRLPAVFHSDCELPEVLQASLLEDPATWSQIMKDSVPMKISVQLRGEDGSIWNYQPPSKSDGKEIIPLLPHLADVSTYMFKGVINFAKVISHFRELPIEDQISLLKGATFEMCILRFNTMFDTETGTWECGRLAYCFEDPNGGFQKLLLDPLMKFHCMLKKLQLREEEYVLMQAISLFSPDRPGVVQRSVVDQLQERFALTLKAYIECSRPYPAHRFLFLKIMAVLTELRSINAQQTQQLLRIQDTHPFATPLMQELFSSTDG

For the compound `CCO[C@@H]1O[C@H](C(COCc2ccccc2)OCc2ccccc2)[C@H](OCc2ccccc2)[C@H]1O` (stereo partly drawn), the Potency result in experiment [1], in experiment [2], in experiment [4], in experiment [5], in experiment [6] and in [7] was “inactive” each time. Moreover, the Potency entry in experiment [8], in experiment [10] and in experiment [12] was “inactive” throughout. Moreover, the Potency is 26.6 µM (active) in experiment [3], 29.8 µM (active) in experiment [11] and 38.9 µM (active) in experiment [13]. In addition, the outcome in [9] was inactive.
In the case of `O=c1[nH]c2ccccc2n1CCCN1CCN(C(c2ccccc2)c2ccccc2)CC1`, the Potency entry in experiment [1], in experiment [2], in experiment [5], in [6] and in experiment [12] was “inactive” in each case. The Potency in experiment [3] was 29.8 µM (active); in experiment [14] it was 33.5 µM (active); in experiment [15], 4.22 µM (active); in experiment [13], 0.692 µM (active).
Regarding `CC(=O)OCC=C(C)C`, the Potency entry in experiment [1], in experiment [2], in [3], in experiment [5], in [6] and in experiment [7] was “inactive” in each case. Further, the Potency entry in experiment [14], in experiment [10], in experiment [11], in [16], in experiment [15] and in experiment [13] was “inactive” throughout.
Turning to `OC12N=C(c3ccccc3)SC1Cc1cc(Cl)ccc12` (stereo not drawn), the Potency entry in [1], in experiment [2], in [5], in experiment [6], in experiment [7] and in [10] was “inactive” throughout. Moreover, the figures for the Potency in [3], in experiment [15] and in [13] were 43.3 µM (active), 10.9 µM (active) and 39.9 µM (active), respectively.
With `CCCC(=O)OCOC(=O)C1=C(C)NC(C)=C(C(=O)OC)C1c1cccc(Cl)c1Cl` (stereo not drawn), the Potency result in experiment [1], in experiment [2], in experiment [17], in experiment [5], in experiment [6] and in [7] was “inactive” in each case. The Potency entry in experiment [14], in experiment [11] and in experiment [13] was “inactive” throughout.
As to `CC(C)(C)c1csc(-c2cc3cc(OCc4ccccc4CC(=O)O)ccc3o2)n1`, the Potency result in experiment [1], in experiment [5], in experiment [6], in experiment [8], in experiment [10] and in [12] was “inactive” throughout. Further, the Potency result in [13] is “inactive”. Further, the Potency in [3] was 43.3 µM (active); in experiment [14] it was 61.1 µM (active); in experiment [11], 61.1 µM (active); in experiment [16], 68.6 µM (active); in [15], 61.1 µM (active). Further, the compound was called inactive in experiment [9].
On to `CC1=CCC(=C(C)C)CC1`, for which the Potency result in experiment [1], in experiment [3], in [17], in [4], in [6] and in experiment [7] was “inactive” each time. Further, the Potency result in [14], in experiment [10], in [11], in [12], in experiment [16] and in [13] was “inactive” each time. Moreover, the Potency in [15] is 43.3 µM (active).
Regarding `Clc1ccnc(Cl)n1`, the Potency entry in [1], in [2], in [4], in experiment [5], in experiment [6] and in [7] was “inactive” in each case. Also, the Potency entry in experiment [8], in [14], in experiment [10], in experiment [11], in experiment [12] and in experiment [16] was “inactive” throughout. The Potency entry in [15] and in experiment [13] was “inactive” in each case. For the same compound, the call in experiment [9] was inactive.
Consider `C#CC1(O)CC[C@H]2[C@@H]3CCC4=CCCC[C@@H]4[C@H]3CC[C@@]21C` (stereo partly drawn), for which the Potency result in [1], in [5], in [7], in experiment [8], in [12] and in [13] was “inactive” throughout. Moreover, the Potency was 0.486 µM (active) in experiment [2]; 61.1 µM (active) and 26.6 µM (active) in experiment [11]. In addition, in experiment [9], the compound was classed as inactive. In experiment [18], the max activation is -0.183%.
